Shown are actives, neighbours in structure and some others; about 5.4% of the full set was active somewhere.
Beta cell apopt: beta cell apoptosis inhibition. INS-1E cytokine-induced death, ATP luminescence, 48 h; percent of positive-control rescue, neutral wells zero. protection from apoptosis, % (concentration not given with the values). 300,000 tested, 0.8% active;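 active means Every replicate reaches about 75%, or at least half do and their mean reaches it too, limit read from the data; inconclusive means At least half of replicates reach the limit but their mean does not; inactive means Under half of replicates reach the limit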;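 further: 0% = cytokine-treated negative control wells and 100% = positive control rescue; higher means more ATP so stronger rescue from cytokine killing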
SKKanGAS inh: SKKanGAS growth inhibition | S. pyogenes SKKanGAS, kanamycin growth, BacTiter-Glo, 6 h | inhibition, % at 7.5 µM | 300,000 tested, 1.3% active;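 active means mean replicate score, as percent of positive control median, at least 50; inconclusive means mean below 50 but one replicate at or above 50; inactive means mean and every replicate below 50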;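 further: strain carries kanamycin resistance gene driven by streptokinase promoter and grows in 40 µg/ml kanamycin; loss of luminescence reflects streptokinase promoter inhibition or plain growth inhibition; 0% = median of DMSO wells and 100% = positive control at its reference dose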
Mdm2-MdmX inh: human Mdm2/MdmX binding inhibition | O15151+Q00987 | inhibition, % at 8 µM | 330,000 tested, 3% active | AID 485346 | SaOS-2 split-luciferase Mdm2/MdmX complementation, luminescence;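 active means inhibition of at least 50% at 8 µM in the primary screen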
CSC inhib: blocks cancer stem cells | cancer stem cell-like cells viability, luminescence | inhibition, % at 7.5 µM | 300,000 tested, 1.1% active; in the data active means inhibition above about 75%; inconclusive means no clear call, values can overlap the other calls; tested in HMLE shEcad cells
Calb FLC: affects C. albicans growth with fluconazole. C. albicans CaCi-2 (fluconazole-resistant clinical isolate) + fluconazole, Alamar Blue growth, 48 h. growth inhibition, % (concentration not given with the values). 300,000 tested, 0.57% active. AID 1979;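 active means growth inhibition above about 58% in most replicates, limit read from the data, passing the limit was not always enough; inconclusive means exactly half the replicates above a set limit; inactive means most replicates below a set limit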;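 further: all wells also contain fluconazole at 8 µg/ml as a sub-toxic cotreatment; 0% = median of DMSO wells and 100% = median of geldanamycin control wells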
MPTP inh: permeability transition pore inhibition. isolated mouse mitochondria, Ca2+ swelling absorbance, 30 min. inhibition, % at 10 µM. 360,000 tested, 1.4% active. AID 602449;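 active means inhibition of 50% or more, scaled per plate between neutral and stimulator controls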;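 further: 0% = DMSO wells given calcium and 100% = 1 mM EGTA wells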
Mdm2-MdmX conf: human Mdm2/MdmX binding inhibition, confirmed | shares compounds with Mdm2-MdmX inh | luminescent assay | inhibition, % at 8 µM | 10,000 tested, 55% active | AID 489028; in the data active means inhibition above about 40%
FLuc counter: counter-screen for Mdm2/MdmX inhibitors: full-length luciferase; shares compounds with Mdm2-MdmX inh; AID 504607; inhibition, % at 8 µM; SaOS-2 full-length luciferase counterscreen, luminescence; 6,200 tested, 77% active;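 active means mean inhibition at 8 µM reaching about 37%, which flags the compound as non-specific, limit read from the data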;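 further: p53-null SaOS-2 cells with luciferase driven by a doxycycline-inducible promoter; compound on cells about two nights before reading with doxycycline added after day one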
* marks the source's active call; other numbers are inactive results.

Cc1cc(OCC(=O)Nc2nccs2)c2c(C)cc(=O)oc2c1 was read as Beta cell apopt -0.5, SKKanGAS inh 22.5, Mdm2-MdmX inh 90.3*, CSC inhib -18.3, Calb FLC 2.3, MPTP inh 0.6 and Mdm2-MdmX conf 0.7.
Screening C=CCn1c(SCC(=O)Nc2c(C)cccc2C)nnc1-c1ccncc1 returned Beta cell apopt -2.5, SKKanGAS inh 0.2, Mdm2-MdmX inh 28.4, CSC inhib -6.4, Calb FLC -2.4 and MPTP inh -0.8.
Screening COc1cccc(NC(=O)c2nnn(CC(=O)Nc3cc(C)cc(C)c3)c2N)c1 returned SKKanGAS inh 9.4, Mdm2-MdmX inh 74.0*, CSC inhib -4.3, Calb FLC -1.1, MPTP inh -0.3 and Mdm2-MdmX conf 3.6.
Screening CC(C)C[C@H](NC(=O)N1c2ccccc2NC(=O)[C@@H]1C(C)C)C(=O)N[C@@H](Cc1ccccc1)C(=O)O returned Beta cell apopt -0.5, SKKanGAS inh 3.3, Mdm2-MdmX inh 12.5, CSC inhib -2.5, Calb FLC -4.3 and MPTP inh -1.1.
Screening CNC(=O)CCCCCNS(=O)(=O)c1ccc(C)cc1 returned Beta cell apopt -5.4, SKKanGAS inh 0.3, Mdm2-MdmX inh 7.5, CSC inhib -16.5, Calb FLC -1.6 and MPTP inh -1.2.
Screening Cn1nnnc1Sc1ncnc2scc(-c3ccsc3)c12 returned Beta cell apopt -3.9, Mdm2-MdmX inh 99.6*, MPTP inh -0.3, Mdm2-MdmX conf 85.3* and FLuc counter 52.7*.
COc1ccc(/C(N)=N/OC(=O)c2ccc3c(c2)OCO3)cc1OC was read as SKKanGAS inh -4.4, Mdm2-MdmX inh 91.2*, Calb FLC 9.7, MPTP inh 1.8 and Mdm2-MdmX conf 16.4.
`COCCn1c(C)cc(C(=O)COC(=O)c2ccccc2Br)c1C` gave Beta cell apopt 2.0, SKKanGAS inh 3.8, Mdm2-MdmX inh 79.8*, CSC inhib -6.8, Calb FLC 23.7, MPTP inh 0.4, Mdm2-MdmX conf 92.8* and FLuc counter 73.7*.
For CCSc1nc2ccccc2n1C(=O)/C=C/c1ccc(OC)c(OC)c1 the results were Beta cell apopt -0.7, SKKanGAS inh -12.3, Mdm2-MdmX inh 99.6*, CSC inhib 8.8, Calb FLC inconclusive, MPTP inh 1.0, Mdm2-MdmX conf 99.3* and FLuc counter 53.8*.
CCc1nn(CC(=O)N2CCC(C)CC2)c(=O)c2cccn12 was read as Beta cell apopt -4.1, SKKanGAS inh -3.4, Mdm2-MdmX inh 17.3, CSC inhib -10.3, Calb FLC 2.6 and MPTP inh 1.9.
`Cc1nn(Cc2ccccc2Cl)c(C)c1C(=O)NCCN1C(=O)S/C(=C\c2ccccc2)C1=O` gave Beta cell apopt 6.0, SKKanGAS inh 3.2, Mdm2-MdmX inh 58.4*, CSC inhib 29.5, Calb FLC 11.9, MPTP inh -0.7 and Mdm2-MdmX conf 7.2.
COc1cc2c(cc1OC)C(C)N(C(=O)c1cc(C)on1)CC2 (configuration not stated) was read as Beta cell apopt 17.9, SKKanGAS inh -2.1, Mdm2-MdmX inh 60.6*, CSC inhib 54.2, Calb FLC 15.4, MPTP inh -1.3, Mdm2-MdmX conf 67.5* and FLuc counter 82.0*.
For CC1CC(N(C(=O)c2ccc(Cl)cc2)c2ccccc2)c2ccccc2N1C(=O)c1ccco1 (configuration not stated) the results were Beta cell apopt 16.5, SKKanGAS inh 9.2, Mdm2-MdmX inh 50.2*, CSC inhib 21.5, Calb FLC 4.4, MPTP inh 0.8 and Mdm2-MdmX conf 30.7.

Source: PubChem BioAssay (several laboratories)
